Results taken from PubChem BioAssay AID485313 (National Center for Advancing Translational Sciences (NCATS), 2010).
Out of some 320,000 compounds screened, about 7,600 (2.4%) were called active. Another 3% or so got no clear call; they are omitted. The call rests on the fitted dose curve; in most records, active means well fitted activation curve with a large enough effect; inconclusive means small, poorly fitted or top-dose-only effect; inactive means no such curve, though single readings can be large or run the other way. Shown is part of a subset that was picked to be rich in actives. Entries that show only a call come without a potency.

Experiment: qHTS Assay for NPC1 Promoter Activators; further: nearly all actives have a fitted effect of over 60% in size;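 on activation: reporter is driven by a mutant NPC1 promoter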
Conditions: Huh7 NPC1 promoter luciferase reporter, 24 h; series mostly up to 9.22 µM
Method in brief: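 In 1536-well qHTS, Huh7 cells harboring an NPC1 promoter–luciferase construct received compound for 24 h; activation was quantified by luminescence following luciferase reagent addition.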
Potency means the concentration at half of the fitted maximal effect.

**Q.** Which Potency does the source give for COc1ccc(CCNC(=O)COC(=O)c2cc(=O)c3ccccc3o2)cc1 here?
**A.** inactive

**Q.** With COc1ccc(-c2csc(Nc3ccccn3)n2)cc1 as the compound, how does the Potency read?
**A.** 0.631 µM (active)

**Q.** Which Potency does the source give for CC1CCCCC1NC(=O)COC(=O)Cc1ccc(Cl)cc1 (stereo not given) here?
**A.** inactive

**Q.** Which Potency does the source give for C/C(=N\Nc1nc2ccccc2[nH]1)c1cccs1 here?
**A.** 2 µM (active)

**Q.** For c1ccc(-n2ncc3c2ncn2c(C4CCCCC4)nnc32)cc1, which Potency is on record?
**A.** 3.98 µM (active)

**Q.** For Cn1c(NC(=O)c2ccccc2)nc2ccccc21, which Potency is on record?
**A.** 2.82 µM (active)

**Q.** With CC(=O)Nc1ccc(/C=N/NC(=O)c2cccs2)cc1 as the compound, how does the Potency read?
**A.** 2.51 µM (active)

**Q.** For CC(=O)c1ccc(NC(=O)c2ccc3c(Cl)c4c(nc3c2)CCCC4)cc1, which Potency is on record?
**A.** inactive

**Q.** Which Potency does the source give for CC(C)COC(=O)c1ccc(NC(=O)C2C3C=CC(C3)C2C(=O)O)cc1 (stereo not given) here?
**A.** 2.24 µM (active)

**Q.** Which Potency does the source give for O=C(COC(=O)c1ccc(Oc2ccccc2)cc1)Nc1nnc(-c2ccccc2)o1 here?
**A.** inactive

**Q.** Which Potency does the source give for CCCc1cc(C(=O)Nc2ccc(C(=O)OC)cc2)cs1 here?
**A.** inactive

**Q.** For Cc1ccc(CN2CC(C(=O)N3CCN(S(=O)(=O)c4ccccc4)CC3)CC2=O)cc1 (stereo not given), which Potency is on record?
**A.** inactive

**Q.** For C=CCC1(CC=C)CCCN1C(=O)c1cc(COc2ccc(-n3cncn3)cc2)on1, which Potency is on record?
**A.** inactive

**Q.** Which Potency does the source give for C[C@@H]1NC(=O)[C@@]2(C)[C@@H](c3ccccc3)[C@H]3COc4ccccc4[C@@H]3N2C1=O here?
**A.** inactive

**Q.** Which Potency does the source give for COc1ccc(-c2sc3ccc(OC)cc3c2C#Cc2ccccn2)cc1 here?
**A.** inactive

**Q.** For Cc1nc2sc(C(=O)c3ccccc3)c(N)c2c2c1CCCC2, which Potency is on record?
**A.** inactive

**Q.** Which Potency does the source give for O=C(COC(=O)c1ccccc1Br)Nc1nnc(-c2ccccc2)o1 here?
**A.** inactive

**Q.** With CCN(CC(=O)Nc1ccc(OC)cc1)C(=O)CSCc1ccc(C)cc1 as the compound, how does the Potency read?
**A.** inactive

**Q.** For CN(CC(=O)NC1CCN(Cc2ccccc2)CC1)S(=O)(=O)c1ccc(Cl)s1, which Potency is on record?
**A.** inactive

**Q.** For NC(=O)C1CCN(C(=O)c2ccc(F)c(S(=O)(=O)N3CCOCC3)c2)CC1, which Potency is on record?
**A.** inactive

**Q.** Which Potency does the source give for O=C(Nc1nc(-c2ccc(-c3ccccc3)cc2)cs1)c1cnccn1 here?
**A.** inactive

**Q.** With CC1CN(C(=S)SCC(=O)c2ccccc2)CC(C)O1 (stereo not given) as the compound, how does the Potency read?
**A.** inactive

**Q.** With O=C(COc1ccccc1Cl)N1N=C(c2cccs2)CC1c1ccco1 (stereo not given) as the compound, how does the Potency read?
**A.** inactive

**Q.** Which Potency does the source give for Cc1cc(C)nc(N2CCC(C(=O)Nc3ccc4c(c3)OCCO4)CC2)n1 here?
**A.** inactive

**Q.** Which Potency does the source give for CC(C)c1ccc(NC(=S)NC2CC3C=CC2C3)cc1 (stereo not given) here?
**A.** 3.98 µM (active)

**Q.** With Cc1cccc(-c2nc3ccc(C(=O)NCCN4CCN(C)CC4)cc3nc2-c2cccc(C)c2)c1 as the compound, how does the Potency read?
**A.** inactive

**Q.** With Cc1ccnc(-n2sc3ccccc3c2=O)n1 as the compound, how does the Potency read?
**A.** inactive

**Q.** With Cc1ccccc1N/N=C/c1ccc(N2CCOCC2)cc1 as the compound, how does the Potency read?
**A.** 3.16 µM (active)

**Q.** With CSCC[C@H](NC(=O)OC(C)(C)C)C(=O)N/N=C/c1cc2ccc(C)cc2nc1Cl as the compound, how does the Potency read?
**A.** inactive

**Q.** With Cc1ccc(N/C=C/C(=O)c2ccccc2)cc1C as the compound, how does the Potency read?
**A.** 2 µM (active)

**Q.** With CCc1ccc(NC2Nc3cc(C)nn3S2)cc1 (stereo not given) as the compound, how does the Potency read?
**A.** 2.82 µM (active)

**Q.** For COc1cccc(C2=CC(=O)C[C@H](c3ccc(F)cc3)C2)c1OC, which Potency is on record?
**A.** inactive

**Q.** Which Potency does the source give for O=C(CN1C(=O)NC2(CCOc3ccccc32)C1=O)NCc1ccc(F)cc1 (stereo not given) here?
**A.** inactive

**Q.** With CN(CC(=O)NC(=O)Nc1ccccc1F)Cc1ccccc1 as the compound, how does the Potency read?
**A.** inactive

**Q.** With COc1cc2c(cc1OC)/C(=C/C(=O)c1ccc(NC(C)=O)cc1)NCC2 as the compound, how does the Potency read?
**A.** inactive

**Q.** With CC(C)n1c(=O)[nH]c2cc(C(=O)Nc3ccccc3)ccc21 as the compound, how does the Potency read?
**A.** inactive

**Q.** With Cc1ccc(-n2nc3ccc(NC(=O)/C=C/c4ccco4)cc3n2)cc1C as the compound, how does the Potency read?
**A.** inactive

**Q.** Which Potency does the source give for CCN(CC)c1ccc(NC(=O)CN2C(=O)NC3(CCc4ccccc43)C2=O)cc1 (stereo not given) here?
**A.** inactive

**Q.** For O=C(Nc1cccnc1)c1cccc(S(=O)(=O)N2CCCC2)c1, which Potency is on record?
**A.** inactive

**Q.** With O=C(/C=C/c1ccc2c(c1)OCO2)NCc1ccc(F)cc1 as the compound, how does the Potency read?
**A.** inactive

**Q.** For C=CCc1c(C)nc2cc(-c3ccccc3)[nH]n2c1=O, which Potency is on record?
**A.** 1.78 µM (active)

**Q.** Which Potency does the source give for CCN(c1cccc(C)c1)S(=O)(=O)c1ccc(-c2coc(C)n2)cc1 here?
**A.** inactive

**Q.** For COc1ccc(CCNC(=O)COc2ccc3c(c2)OCO3)cc1, which Potency is on record?
**A.** inactive

**Q.** Which Potency does the source give for CCOc1ccc2nc(C(=O)N3CCCC(C)C3)sc2c1 (stereo not given) here?
**A.** 2 µM (active)

**Q.** Which Potency does the source give for CN(CC(=O)Nc1ccc(F)c(F)c1F)C(=O)C1CC(=O)N(C2CCCC2)C1 (stereo not given) here?
**A.** inactive

**Q.** Which Potency does the source give for O=C1C=C(c2ccnc3cc(Cl)ccc23)C[C@@H](c2ccc3c(c2)OCO3)C1 here?
**A.** inactive

**Q.** For Cc1cnc(CN(C)C(=O)C2CCC(=O)N(CCc3cccc(F)c3)C2)[nH]1 (stereo not given), which Potency is on record?
**A.** inactive

**Q.** Which Potency does the source give for CC(C)(C)NC(=O)Cn1nnc(-c2ccccc2Cl)n1 here?
**A.** 3.98 µM (active)

**Q.** With CCOC(=O)C1=C(COC(=O)[C@H](C)NS(=O)(=O)c2ccccc2F)NC(=O)NC1C (stereo not given in full) as the compound, how does the Potency read?
**A.** inactive

**Q.** For CCN1CCN(C(=O)N[C@@H](C(=O)N[C@@H]2C(=O)N3C(C(=O)O)=C(CSc4nnnn4C)CS[C@H]23)c2ccc(O)cc2)C(=O)C1=O, which Potency is on record?
**A.** inactive

**Q.** Which Potency does the source give for CCC(C)NC(=O)CCCc1ccccc1 (stereo not given) here?
**A.** inactive

**Q.** With O=C(CSC(=S)N1CCOCC1)c1cc(Br)cc(Br)c1O as the compound, how does the Potency read?
**A.** inactive

**Q.** For Cc1ccc(F)cc1S(=O)(=O)Nc1cccc(C(=O)N2CCCC(C(N)=O)C2)c1 (stereo not given), which Potency is on record?
**A.** inactive

**Q.** Which Potency does the source give for CCN(CC)c1ccc(C(=O)N/N=C/c2ccc(N3CCOCC3)cc2)cc1 here?
**A.** inactive

**Q.** Which Potency does the source give for Cc1c(/C=N\NC(=O)c2cc3ccccc3o2)c2ccccc2n1C here?
**A.** inactive

**Q.** With CC(C)Nc1nnc(SCC(=O)c2c[nH]c3ccccc23)s1 as the compound, how does the Potency read?
**A.** inactive

**Q.** Which Potency does the source give for O=C(CCNS(=O)(=O)c1ccccc1)NCCSc1ccc(Br)cc1 here?
**A.** inactive

**Q.** For CCN(CC)S(=O)(=O)c1cc(C(=O)Nc2ccccn2)ccc1C, which Potency is on record?
**A.** 2.24 µM (active)

**Q.** For COCCn1c(C)cc(C(=O)CSc2nnc(C3CC3)n2C2CC2)c1C, which Potency is on record?
**A.** inactive

**Q.** Which Potency does the source give for CCOc1ccc(C(C)NC(=O)CN2C(=O)NC3(CCCCC3)C2=O)cc1OCC (stereo not given) here?
**A.** inactive

**Q.** Which Potency does the source give for O=C(OCC(=O)N1CCCC1)c1ccc(Cl)nc1 here?
**A.** inactive

**Q.** With CCCCc1ccc(NC(=O)CN2C(=O)NC(Cc3ccccc3)C2=O)cc1 (stereo not given) as the compound, how does the Potency read?
**A.** inactive

**Q.** For O=C(Nc1ccc(Cl)cc1)Nc1nnc(/C=C/c2ccccc2)s1, which Potency is on record?
**A.** inactive

**Q.** Which Potency does the source give for O=C(O)/C=C/c1ccc2c(c1)OCCO2 here?
**A.** inactive

**Q.** With CN(C)CCCN(C(=O)c1ccc(S(=O)(=O)N2CCCCCC2)cc1)c1nc2ccc(Br)cc2s1 as the compound, how does the Potency read?
**A.** inactive

**Q.** For COC(=O)CSc1nnc(-c2cccnc2)o1, which Potency is on record?
**A.** inactive

**Q.** Which Potency does the source give for CC(=O)NS(=O)(=O)c1ccc(NC(=O)C2C3C=CC(C3)C2C(=O)O)cc1 (stereo not given) here?
**A.** inactive

**Q.** With CCOc1cc(/C=C/C(=O)OCC(=O)NCCN2C(=O)CSC2=O)ccc1OCC(C)C as the compound, how does the Potency read?
**A.** inactive

**Q.** Which Potency does the source give for c1ccc(-n2nc3ccccc3n2)cc1 here?
**A.** inactive

**Q.** For COc1ccc(CCC(=O)N2CCN(S(=O)(=O)c3ccc(OC)cc3)CC2)cc1, which Potency is on record?
**A.** inactive
